Values joined by “and” are separate entries in the source; they are usually repeats but may differ in a detail not shown here. Equal entries are not always repeated. A number with no mark means an inactive call. Inconclusive results are not listed. Active and inactive are the calls of the source. The call rests on the fitted dose curve; in most records, active means well fitted curve in the direction sought with a large enough effect in the repeat runs; inconclusive means weak or mixed curves; inactive means no such curve, though single readings can be large; an effect the other way counts as inactive or inconclusive.

A short description of assay [1]: A CellTox Green Cytotoxicity Assay to monitor cytotoxicity in HEK293 cells - 32 hour (AID 1224881). Further: nearly all actives have a fitted effect of over 40% in size. Further: potency means the concentration at half of the fitted maximal effect. The procedure, abridged:
(§1)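 Fluorescence from a DNA-binding dye excluded by viable cells was measured repeatedly in the same HEK293 wells (600 cells/well) during continuous compound exposure at 37 C. Each assay gives one read point: 0, 8, 16, 24, 32 or 40 h.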

A short description of assay [2]: A CellTox Green Cytotoxicity Assay to monitor cytotoxicity in HepG2 cells - 0 hour (AID 1224882). Further: nearly all actives have a fitted effect of over 35% in size. Further: potency means the concentration at half of the fitted maximal effect. In outline:
(§2)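 Real-time cytotoxicity: fluorescence of a cell-impermeant cyanine dye binding DNA of dead HepG2 cells, measured repeatedly (0–40 h) during compound exposure at 37 C. Cells seeded 600/well with reagent, dosed after 5 h.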

Assay [3] is described as follows: A CellTox Green Cytotoxicity Assay to monitor cytotoxicity in HepG2 cells - 32 hour (AID 1224883). Further: nearly all actives have a fitted effect of over 50% in size. Further: potency means the concentration at half of the fitted maximal effect. The procedure, abridged: as §2
Assay [4] is described as follows: A CellTox Green Cytotoxicity Assay to monitor cytotoxicity in HEK293 cells - 8 hour (AID 1224884). Further: nearly all actives have a fitted effect of over 35% in size. Further: potency means the concentration at half of the fitted maximal effect. The procedure, abridged: as §1
Assay [5] is described as follows: qHTS RealTime-Glo MT Cell Viability Assay in HEK293 cells - 24 hour (AID 1224886). Further: nearly all actives have a fitted effect of over 50% in size. Further: potency means the concentration at half of the fitted maximal effect. On activity change, negative = cytotoxicity: top concentration of the series differs between compounds. The procedure, abridged:
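Reads taken at 0, 8, 16, 24, 32 and 40 h from the same wells. HEK293 cells (600/well) carried RealTime-Glo reagents from seeding, with compound added after a 5 h settle at 37 C.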
In general terms: In qHTS, concentration-response curves come from the screen itself.

A short description of assay [6]: qHTS RealTime-Glo MT Cell Viability Assay in HEK293 cells - 8 hour (AID 1224887). Further: nearly all actives have a fitted effect of over 50% in size. Further: potency means the concentration at half of the fitted maximal effect. On activity change, negative = cytotoxicity: top concentration of the series differs between compounds. The procedure, abridged: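 Luminescence, which tracks viable cell number through reduction of the prosubstrate to a NanoLuc substrate, was read over continuous 37 C culture. Cells (600/well) were premixed with reagent and rested 5 h before 23 nL of compound in DMSO was pinned.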
The nature of assay [7]: A CellTox Green Cytotoxicity Assay to monitor cytotoxicity in HEK293 cells - 16 hour (AID 1224888). Further: nearly all actives have a fitted effect of over 35% in size. Further: potency means the concentration at half of the fitted maximal effect. The procedure, abridged: as §1
The nature of assay [8]: qHTS RealTime-Glo MT Cell Viability Assay in HepG2 cells - 0 hour (AID 1224889). Further: nearly all actives have a fitted effect of over 50% in size. The procedure, abridged: (§3)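 HepG2 suspension premixed with RealTime-Glo reagents is plated at 600 cells per well and left 5 h at 37 C/5% CO2. Compounds in DMSO then go in, and bioluminescence reflecting viable cell number is recorded over 40 h.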
Assay [9] in a line: qHTS RealTime-Glo MT Cell Viability Assay in HepG2 cells - 16 hour (AID 1224885). Further: nearly all actives have a fitted effect of over 50% in size. Further: potency means the concentration at half of the fitted maximal effect. The procedure, abridged: as §3
The nature of assay [10]: A CellTox Green Cytotoxicity Assay to monitor cytotoxicity in HepG2 cells - 8 hour (AID 1224890). Further: nearly all actives have a fitted effect of over 45% in size. Further: potency means the concentration at half of the fitted maximal effect. In outline: as §2
On the % scale 0 is the no-effect control and ±100 the full control effect.

In the case of `O=C(Cl)OCCOCCOC(=O)Cl`, the Potency result in [1], in [2], in [3], in assay [4], in assay [5] and in [6] was “inactive” each time. Also, the Potency result in assay [7] was “inactive”. The call in [8] was inactive.
In the case of `C[CH2][Hg][S]c1ccccc1C(=O)O`, the Potency in assay [1] was 7.76 µM (active) and 4.77 µM (active); in assay [3], 3.09 µM (active) and 2.13 µM (active); in assay [4] it was 4.77 µM (active); in assay [9], 2.45 µM (active) and 2.13 µM (active); in assay [5], 1.1 µM (active) and 1.34 µM (active); in assay [7], 4.77 µM (active). Moreover, in assay [10], the Potency was 7.76 µM (active) and 2.39 µM (active). Further, the Potency entry in assay [2] was “inactive”. The result in assay [8] was inactive.
Consider `Nc1c(Br)cc(Br)c2c1C(=O)c1ccccc1C2=O`, for which the cytotoxicity increase in [1] was -1.22% [at 15.8 µM]; in assay [3], -5.33% [at 15.8 µM]; in [4], -10.2% [at 15.8 µM]; in [10] it was -5.92% [at 15.8 µM]. Moreover, the cytotoxicity in [2] is -4.24% [at 15.8 µM]. The activity change, negative = cytotoxic in [9] is -7.09% [at 15.8 µM]. The activity change in assay [7] is -11% [at 15.8 µM, active compounds read high]. For the same molecule, in assay [8], the activity change, negative = cytotoxicity was -16.3% [at 15.8 µM].
Turning to `C=CCSSCC=C`, the Potency entry in [1], in assay [2], in assay [3], in assay [5], in [6] and in assay [7] was “inactive” each time. For the same molecule, the Potency entry in assay [10] is “inactive”. Besides, the Potency in [4] was 54.9 µM (active). Further, the outcome in assay [8] was inactive.
On to `C[N+]1(CCC(C(N)=O)(c2ccccc2)c2ccccc2)CCCCC1`, for which the Potency entry in [1], in assay [2], in assay [3], in assay [4], in assay [9] and in assay [5] was “inactive” each time. In addition, the Potency entry in [7] and in assay [10] was “inactive” each time. Also, the molecule was called inactive in assay [8].
Take `COc1ccccc1N1CCNCC1`: the Potency result in assay [1], in [2], in [3], in assay [4], in assay [5] and in assay [6] was “inactive” in each case. In addition, the Potency entry in assay [7] and in [10] was “inactive” in each case. Further, in assay [8], the molecule was classed as inactive.
For `CC(C)c1ccc(OP(=O)(Oc2ccc(C(C)C)cc2)Oc2ccc(C(C)C)cc2)cc1`, the Potency result in assay [1], in assay [2], in [3], in assay [4], in assay [5] and in assay [6] was “inactive” in each case. The Potency entry in assay [7] and in assay [10] was “inactive” each time. In assay [8], the outcome was inactive.
Take `Cc1ccc2c(C)cccc2c1`: the Potency entry in [1], in assay [2], in assay [3], in assay [4], in assay [5] and in assay [6] was “inactive” in each case. Also, the Potency result in assay [7] is “inactive”. In addition, the result in assay [8] was inactive.
For `Clc1ccc(Cl)c(Cl)c1`, the Potency result in assay [1], in [2], in [3], in assay [4], in [5] and in assay [6] was “inactive” throughout. The Potency result in [7] and in [10] was “inactive” in each case. Besides, the molecule was called inactive in assay [8].
On to `C[C@H](N)[C@H](O)c1ccc(O)c(O)c1`, for which the Potency is 19 µM (active) in [1]; 26.8 µM (active) in assay [2]; 21.3 µM (active) in assay [3]; 19 µM (active) in assay [4]; 21.3 µM (active) in assay [7]; 26.8 µM (active) in assay [10]. The Potency entry in [5] and in [6] was “inactive” each time. Also, the outcome in [8] was inactive.
With `COP(=O)(OC)OC(Br)C(Cl)(Cl)Br` (stereo not given), the Potency entry in [1], in assay [2], in assay [3], in [4], in [9] and in assay [6] was “inactive” each time. The Potency entry in assay [7] and in assay [10] was “inactive” each time. Besides, the result in [8] was inactive.
`CC(C)[C@@H](C(=O)O[C@@H](C#N)c1cccc(Oc2ccccc2)c1)c1ccc(Cl)cc1`: the Potency result in assay [1], in assay [2], in assay [3], in [4], in assay [9] and in assay [7] was “inactive” in each case. Also, the Potency result in assay [10] is “inactive”. For the same molecule, in assay [8], the result was inactive.
As to `C=CC(=O)NC(C)(C)CC(C)=O`, the Potency result in assay [1], in [2], in assay [3], in [4], in assay [5] and in assay [6] was “inactive” each time. Besides, the Potency entry in assay [7] and in assay [10] was “inactive” throughout. Also, the molecule was called inactive in assay [8].
Consider `O=C(O)C(Cl)(Cl)Br`, for which the Potency result in assay [1], in assay [2], in assay [3], in [4], in [9] and in assay [5] was “inactive” in each case. Also, the result in [8] was inactive.
As to `CCCCCCCCCCCCCCCl`, the Potency result in assay [1], in assay [2], in assay [3], in [4], in assay [5] and in assay [6] was “inactive” in each case. For the same molecule, the Potency entry in assay [7] and in assay [10] was “inactive” each time. Besides, the call in assay [8] was inactive.
Turning to `CN(C)c1ccc(N=O)cc1`, the Potency in assay [1] is 11 µM (active) and 19.5 µM (active); in assay [3], 39 µM (active); in assay [5], 15.5 µM (active) and 24.5 µM (active); in assay [6] it was 15.5 µM (active) and 21.9 µM (active). Besides, the Potency result in [2], in [4], in assay [7] and in [10] was “inactive” each time.
On to `CC(C)(C#N)C(C)(C)C#N`, for which the Potency result in assay [1], in assay [2], in assay [3], in assay [4], in assay [5] and in [6] was “inactive” each time. Moreover, the Potency result in assay [7] and in assay [10] was “inactive” in each case. Moreover, the result in [8] was inactive.
For `CCOc1cccc(C2(N3CCN(c4ccccc4)CC3)CCC(C)CC2)c1` (stereo not given), the Potency result in assay [1], in assay [2], in [3], in assay [4], in [9] and in assay [5] was “inactive” throughout. For the same molecule, the Potency entry in assay [7] and in assay [10] was “inactive” throughout. Besides, the outcome in assay [8] was inactive.

These data come from PubChem BioAssay (Tox21).
